The results in this text go back to PubChem BioAssay (NCATS).

“And” between values parts separate entries of the source, which are not always exact repeats. Equal entries are not always repeated. Records with an inconclusive call do not appear. A number with no mark means an inactive call. The source made the active and inactive calls. The call rests on the fitted dose curve; in most records, active means well fitted curve in the direction sought with a large enough effect; inconclusive means small, poorly fitted or top-dose-only effect, or another doubt; inactive means no such curve, though single readings can be large; an effect the other way counts as inactive or inconclusive.

The nature of test [1]: Quantitative highthroughput screen to assess conditional lethalithy of NOMO1 cells grown in RPMI1640 with untreated serum (RPMI+s) (AID 1963876). Further: nearly all actives have a fitted effect of over 35% in size.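 On viability: 100% = DMSO wells and 0% = empty wells without cells.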 In a few lines:
(§1)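 Each medium arm—HPLM with 10% dialyzed FBS, or RPMI1640 with 5 mM glucose and 10% untreated or dialyzed FBS—was screened against an 11-point, 3-fold compound titration for 48 h at 37 °C, with CellTiter-Glo luminescence as endpoint.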

Test [2] in a line: Quantitative highthroughput screen to assess conditional lethalithy of NOMO1 cells grown in RPMI1640 with dialyzed fetal bovine serum (RPMI+ds) (AID 1963877). Further: nearly all actives have a fitted effect of over 30% in size.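 On viability: series mostly up to about 46 µM; 100% = DMSO control wells and 0% = empty wells.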 The method, boiled down: as §1
A short description of test [3]: Quantitative highthroughput screen to assess conditional lethalithy of NOMO1 cells grown in Human Plasma-Like Medium with dialyzed fetal bovine serum (HPLM+ds) (AID 1963878). Further: nearly all actives have a fitted effect of over 35% in size.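 On viability: 100% = DMSO wells and 0% = empty wells on each plate.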 The method, boiled down:
as §1

Test [4] is described as follows: Quantitative highthroughput screen to assess conditional lethalithy of P12 Ichikawa cells grown in Human Plasma-Like Medium with dialyzed fetal bovine serum (HPLM+ds) (AID 1963879). Further: nearly all actives have a fitted effect of over 35% in size. On viability: series mostly up to about 46 µM. The note with it: Potency: viability. In a few lines: as §1
Test [5] in a line: Quantitative highthroughput screen to assess conditional lethalithy of P12 Ichikawa cells grown in RPMI1640 with dialyzed fetal bovine serum (RPMI+ds) (AID 1963880). Further: nearly all actives have a fitted effect of over 35% in size.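 On viability: 100% = DMSO wells and 0% = empty wells on each plate.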 The note with it: Potency: P12-Ichikawa viability. The method, boiled down:
as §1

Test [6] can be described thus: Quantitative highthroughput screen to assess conditional lethalithy of P12 Ichikawa cells grown in RPMI1640 with untreated serum (RPMI+s) (AID 1963881). Further: nearly all actives have a fitted effect of over 35% in size.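 On viability: series mostly up to about 46 µM; 100% = DMSO wells and 0% = empty wells without cells.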 The note with it: Potency: viability. In a few lines: as §1
Test [7] in a line: Quantitative highthroughput screen to assess conditional lethalithy of SEM cells grown in Human Plasma-Like Medium with dialyzed fetal bovine serum (HPLM+ds) (AID 1963882). Further: nearly all actives have a fitted effect of over 35% in size. On viability: series mostly up to about 46 µM. In a few lines: as §1
The nature of test [8]: Quantitative highthroughput screen to assess conditional lethalithy of SEM cells grown in RPMI1640 with unreated serum (RPMI+s) (AID 1963883). Further: nearly all actives have a fitted effect of over 35% in size.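 On viability: 100% = DMSO wells and 0% = empty wells without cells.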 The method, boiled down: as §1
Test [9] in a line: Cellular viability qHTS for adrenocortical cancer (ACC) cell line SW-13 (AID 1963989). Further: nearly all actives have a fitted effect of over 65% in size.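 On activity (max response): cells grown in serum-free medium with ITS supplement; on the % scale 0 is the no-effect control and ±100 the full control effect.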 The note with it: SW-13 ACC cells viability, CellTiter-Glo, 48 h; activity (max response): hits give low values. The method, boiled down:
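IC50 and maximal-response values come from four-parameter logistic fits of titration data. SW-13 cells in serum-free medium received compounds (up to 46 uM final) for 48 h before CellTiter-Glo luminescence.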
On the technique in general: qHTS replaces the single test concentration by a dilution series.

A short description of test [10]: Cellular viability qHTS for adrenocortical cancer (ACC) cell line NCI-H295R (AID 1963990). Further: nearly all actives have a fitted effect of over 60% in size. The method, boiled down: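 Adrenocortical carcinoma cells, suspended at 300 000 cells/mL in serum-free DMEM plus ITS, rested overnight before pin transfer of compound. After two days' incubation, ATP-dependent luminescence was recorded and curve-fitted.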
Test [11] can be described thus: Quantitative highthroughput screen to assess conditional lethalithy of SEM cells grown in RPMI1640 with dialyzed fetal bovine serum (RPMI+ds) (AID 1963884). Further: nearly all actives have a fitted effect of over 35% in size.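 On viability: series mostly up to about 46 µM; 100% = DMSO control wells and 0% = empty wells without cells.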 The method, boiled down: as §1
Potency means the concentration at half of the fitted maximal effect.

On to `Nc1cccc(S(=O)(=O)N2CCCN(S(=O)(=O)c3ccc4c(c3)OCCO4)CC2)c1`, for which the Potency entry in [1], in test [2], in test [3], in test [4], in [5] and in test [6] was “inactive” each time. The Potency entry in test [7], in test [8] and in test [10] was “inactive” in each case. In addition, in test [9], the activity (max response) was -19.9%.
As for `Cc1ccc(NC(=O)c2cccc(N(C)C)c2)cc1NC(=O)c1ccc(O)cc1`, the Potency result in [1], in test [2], in [3], in test [4], in test [5] and in test [6] was “inactive” each time. For the same compound, the Potency result in [7], in test [8], in test [11] and in test [10] was “inactive” in each case.
Consider `CCC(C)(C)c1ccc(CC(C)CN2C[C@@H](C)O[C@@H](C)C2)cc1` (stereo partly drawn), for which the Potency result in [1], in test [2], in test [3], in [4], in test [5] and in test [6] was “inactive” in each case. In addition, the Potency entry in test [7], in [8] and in test [11] was “inactive” throughout. Further, the Potency in [10] was 18.4 µM (active).
For `c1ccc(CNc2nc(N3CCOc4ccccc43)nc3c2CCCC3)cc1`, the Potency result in [1], in [2], in test [3], in test [4], in test [5] and in test [6] was “inactive” throughout. Moreover, the Potency entry in test [7] and in test [11] was “inactive” throughout.
For `CC1(C)S[C@H]2[C@H](NC(=O)[C@@H](N)c3ccc(O)cc3)C(=O)N2[C@@H]1C(=O)O`, the Potency in [1] was 8.33 µM (active); in [2], 9.35 µM (active); in [3] it was 5.26 µM (active); in [4], 7.43 µM (active); in test [5] it was 5.9 µM (active); in [6], 8.33 µM (active). Also, in test [7], the Potency was 16.6 µM (active). Also, the Potency entry in test [11] was “inactive”.
With `Oc1ccc(C2CNCCc3c2cc(O)c(O)c3Cl)cc1` (stereo not drawn), the Potency entry in test [1], in test [2], in test [3], in test [4], in [5] and in [6] was “inactive” each time. Further, the Potency entry in [7], in test [8] and in test [10] was “inactive” in each case. For the same compound, in [9], the activity (max response) is 2.44% and 14.8%.
Take `Cc1cc(OCCCc2c(C(=O)O)n(Cc3cccnc3)c3c(-c4c(COc5ccc(N6CCN([S+](C)(=O)[O-])CC6)cc5)nn(C)c4C)cccc23)cc(C)c1Cl`: the Potency result in test [1], in test [2], in test [3], in test [4], in test [5] and in test [6] was “inactive” in each case. Further, the Potency entry in test [7] is “inactive”. For the same compound, the Potency in [11] is 18.7 µM (active).
In the case of `CC(=O)Nc1cccc(-n2c(=O)n(C3CC3)c(=O)c3c(Nc4ccc(I)cc4F)n(C)c(=O)c(C)c32)c1`, the Potency is 0.332 µM (active) in test [1]; 0.209 µM (active) in test [2]; 0.235 µM (active) in test [3]; 2.64 µM (active) in [4]; 4.69 µM (active) in test [5]; 3.72 µM (active) in test [6]. The figures for the Potency in test [7], in test [8] and in test [11] were 2.35 µM (active), 1.48 µM (active) and 1.87 µM (active), respectively. Also, the Potency result in [10] was “inactive”.
Regarding `Cc1coc2c1C(=O)C(=O)c1c-2ccc2c(C)cccc12`, the Potency result in test [1], in test [2], in [3], in [4], in test [5] and in test [6] was “inactive” in each case. Further, the Potency entry in test [7] and in [11] was “inactive” throughout.
As for `CCOC(=O)C1=C(C)NC(=S)NC1c1cccc(O)c1` (stereo not drawn), the Potency in test [1] was 0.148 µM (active); in test [2] it was 0.264 µM (active); in test [3], 0.235 µM (active); in test [4] it was 0.187 µM (active); in [5] it was 0.296 µM (active); in [6], 0.148 µM (active). The Potency is 0.0743 µM (active) in test [7], 0.132 µM (active) in [8] and 0.166 µM (active) in test [11]. Also, the Potency result in test [10] was “inactive”.
As for `COc1cc2c(cc1OC)C1CC(=O)C(CC(C)C)CN1CC2` (stereo not drawn), the Potency entry in [1], in test [2], in test [3], in [4], in test [5] and in [6] was “inactive” throughout. The Potency result in test [7], in test [8], in test [11] and in test [10] was “inactive” in each case.
With `CN(C)CCN(Cc1ccc(Cl)cc1)c1ccccn1`, the Potency result in [1], in test [2], in [3], in test [4], in [5] and in test [6] was “inactive” throughout. In addition, the Potency result in [7], in test [8], in test [11] and in [10] was “inactive” each time. In [9], the activity (max response) was -3.95%.
For the compound `O=C1CCc2cc(OCCCCc3nnnn3C3CCCCC3)ccc2N1`, the Potency result in test [1], in test [2], in test [3], in test [4], in [5] and in test [6] was “inactive” in each case. The Potency result in [7], in test [8], in test [11] and in test [10] was “inactive” each time.
As for `Cc1cc(-c2nnc3n2CCCCC3)c(C)n1-c1ccccc1`, the Potency result in [1], in [2], in test [3], in test [4], in test [5] and in test [6] was “inactive” each time. The Potency result in [7] and in test [11] was “inactive” throughout.
Consider `CCC1=C(C)CN(C(=O)NCCc2ccc(S(=O)(=O)NC(=O)NC3CCC(C)CC3)cc2)C1=O` (stereo not drawn), for which the Potency entry in test [1], in [2], in test [3], in test [4], in test [5] and in test [6] was “inactive” each time. For the same compound, the Potency entry in [7], in test [8], in test [11] and in test [10] was “inactive” throughout. The activity (max response) in [9] was -7.59%.
`CC(=O)O[C@H]1C[C@@H]2CC[C@H]3[C@H]4C[C@H]([N+]5(C)CCCCC5)[C@@H](OC(C)=O)[C@@]4(C)CC[C@@H]3[C@@]2(C)C[C@H]1[N+]1(C)CCCCC1`: the Potency entry in [1], in test [2], in [3], in [4], in test [5] and in test [6] was “inactive” throughout. Further, the Potency entry in [7], in test [8], in [11] and in [10] was “inactive” each time. The activity (max response) in [9] is 7.56%.
As for `COc1cc(O)c2c(c1)C1OC1C[C@H](O)[C@H](O)C(=O)C=CC[C@H](C)OC2=O` (stereo partly drawn), the Potency was 13.2 µM (active) in test [1]; 13.2 µM (active) in test [2]; 10.5 µM (active) in [3]; 18.7 µM (active) in test [4]; 18.7 µM (active) in test [5]; 18.7 µM (active) in test [6]. Further, the Potency in [7] is 4.69 µM (active); in [8], 7.43 µM (active); in test [9], 15.8 µM (active); in test [10], 15.8 µM (active).
Consider `CC(C)[C@H](C(=O)Nc1ccc(C(=O)NO)cc1)c1ccccc1`, for which the Potency is 3.32 µM (active) in [1]; 2.64 µM (active) in test [2]; 2.64 µM (active) in test [3]; 2.35 µM (active) in [4]; 2.35 µM (active) in test [5]; 2.09 µM (active) in test [6]. Further, the Potency is 1.48 µM (active) in test [7], 1.66 µM (active) in test [8], 1.48 µM (active) in test [11] and 1.26 µM (active) in test [10].
